Experimental findings from PubChem BioAssay are described below.

Records with an inconclusive call do not appear. The source made the active and inactive calls.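 The calls were made as follows, unless noted: active = normalized viability below 100% at a tested concentration; inactive = the rest.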

Assay [1] can be described thus: growth inhibition of DIPG glioma cells, dose response, cell-based, SU-DIPG-XVII, MIPE5.0, CellTiter-Glo, qHTS (AID 1347060; cut-off not given, nearly all actives have AC50 up to about 26 µM;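 as to AC50: cells exposed to compound for 48 hours before viability readout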). As to conditions: SU-DIPG-XVII viability, CellTiter-Glo ATP luminescence.
Assay [2] can be described thus: growth inhibition of DIPG glioma cells, dose response, cell-based, SU-DIPG-XIII, MIPE4.0, CellTiter-Glo, qHTS (AID 1347061; cut-off not given, nearly all actives have AC50 up to about 37 µM;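 also: cells exposed to compound for 48 hours before readout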). To be noted: SU-DIPG-XIII viability, CellTiter-Glo ATP luminescence. A general note: In ATP-based viability assays light output follows the ATP content of the culture.
A short description of assay [3]: growth inhibition of DIPG glioma cells, dose response, cell-based, SU-DIPG-IV, MIPE4.0, CellTiter-Glo, qHTS (AID 1347063; cut-off not given, nearly all actives have AC50 up to about 30 µM;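 also: compound exposure lasted 48 hours before the viability readout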). As to conditions: SU-DIPG-IV viability, CellTiter-Glo ATP luminescence.
A short description of assay [4]: SU-DIPG-VI glioma cell viability, MIPE4.0 library, CellTiter-Glo luminescence, qHTS (AID 1347066; cut-off not given, nearly all actives have AC50 up to about 30 µM;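 also: cells exposed to compound for 48 hours before readout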). As to conditions: CellTiter-Glo ATP luminescence.
Assay [5] can be described thus: JHH-DIPG-1 glioma cell viability, MIPE5.0 library, CellTiter-Glo luminescence, qHTS (AID 1347067; cut-off not given, nearly all actives have AC50 up to about 26 µM;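 also: cells exposed to compound for 48 hours before readout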). To be noted: JHH-DIPG-1 glioma viability, CellTiter-Glo ATP luminescence.
The nature of assay [6]: SU-DIPG-XXV glioma cell viability, MIPE5.0 library, qHTS (AID 1347068; cut-off not given, nearly all actives have IC50 up to about 30 µM). For orientation: In qHTS, concentration-response curves come from the screen itself.
Assay [7] is described as follows: viability loss in pontine glioma line – cell-based, SU-DIPG-XXV, MIPE5.0, CellTiter-Glo, qHTS, dose response (AID 1347065; cut-off not given, nearly all actives have AC50 up to about 26 µM;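 also: cells exposed to compound for 48 hours before ATP readout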). To be noted: CellTiter-Glo ATP luminescence.
Assay [8] can be described thus: sensitizers of A549 cells to miR-34 induction, primary screen, imaging, A549 dox-inducible miR-34, nuclei and caspase counts (AID 1347080;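 active = compounds whose cell count with miR-34 switched on is under 0.7 times the count with it off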). As to conditions: A549 miR-34 inducible, Hoechst nuclei count, 48 h.
The nature of assay [9]: survival rescue of mitochondrial mutant cells in low glucose, primary screen, MELAS cybrids, Rieske KO mouse fibroblasts, CellTiter-Glo (AID 1508586;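 active = mean z-score across replicates of 1.96 or higher in either the MELAS or the Rieske mutant cell line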;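 also: z relative to plate mean and SD of compound and empty wells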).
Assay [10] is described as follows: ovarian cancer cell viability with rucaparib, profiling panel, oncology-focused library, rucaparib conditional (AID 1508598). As to conditions: patient-derived ovarian cancer cells, CellTiter-Glo viability, 144 h, stronger effect = lower value.
Assay [11] is described as follows: growth inhibition of DIPG glioma cells, dose response, cell-based, SU-DIPG-XIII, MIPE5.0, CellTiter-Glo, qHTS (AID 1347064; cut-off not given, nearly all actives have AC50 up to about 23 µM;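 also: cells exposed to compound for 48 hours before the viability read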). As to conditions: SU-DIPG-XIII viability, CellTiter-Glo ATP luminescence.
A short description of assay [12]: modifiers of HSF1 nuclear foci, imaging, Selleck Cancer Library (AID 1347162; in the data active = plate-normalised HSF1 focus index below about 0.46). As to conditions: human cells, at 10 µM; SSMD: measured here: HSF1 foci SSMD mean; cell count: measured here: cell number; plate-normalised HSF1 focus index: stronger effect = lower value.
Setting [13] is: stronger effect = lower value, cell number ratio, induced over uninduced.
The mark [14] stands for this setting: measured here: relative caspase fold change +Dox/-Dox.
Setting [15] is: measured here: total cells with miR-34 induction, stronger effect = lower value.
[16] abbreviates: measured here: total cells without miR-34 induction.
Setting [17] is: MELAS cybrid survival, CellTiter-Glo 48 h, stronger effect = higher value.
Where [18] appears, read: Rieske KO mouse fibroblast survival, CellTiter-Glo 72 h.

In the case of `Cc1n[nH]c(C)c1Cc1sc2c(c1C(=O)N1C[C@H](O)CO1)c(=O)n(C)c(=O)n2CC(C)C`, the outcome in [1], in assay [2], in assay [3], in assay [4], in assay [5] and in assay [6] was inactive.

The AC50 is the concentration giving half of the maximal activity seen. Broadly, the viability is a read-out of living cells in per cent, often relative to untreated cells. On to `Nc1cccc2c1C(=O)N(C1CCC(=O)NC1=O)C2=O` (centres undefined), for which the molecule was classed as inactive in [1], in [2], in [3], in assay [4] and in [5]. For the same molecule, the concentration at half-maximal activity (AC50) in assay [7] was 1.18 nM (active). Also, the figures for the fold change in [8] (setting [13]) and in assay [8] (setting [14]) were 0.865 (inactive) and 0.842, respectively. The cell count turned out to be 8200 in [8] (setting [15]) and 9490 in [8] (setting [16]). For the same molecule, the results for the z-score in [9] (setting [17]) and in assay [9] (setting [18]) were 0.05 (inactive) and 0.628, respectively. The viability in [10] (at 0.000305 µM, OCI-C5x cells, with rucaparib 10 µM, 100% = cells with rucaparib alone) was 110% (inactive); in [10] (at 0.000305 µM, OCI-C5x cells, without rucaparib) it was 124% (inactive); in [10] (at 0.000305 µM, OCI-P5x cells, with rucaparib 20 µM, 100% = cells with rucaparib alone), 110% (inactive); in [10] (at 0.000305 µM, OCI-P5x cells, without rucaparib), 127% (inactive); in [10] (at 0.00122 µM, OCI-C5x cells, with rucaparib 10 µM, 100% = cells with rucaparib alone), 109% (inactive); in assay [10] (at 0.00122 µM, OCI-C5x cells, without rucaparib) it was 124% (inactive). Besides, the viability in assay [10] (at 0.00122 µM, OCI-P5x cells, with rucaparib 20 µM, 100% = cells with rucaparib alone) is 107% (inactive); in [10] (at 0.00122 µM, OCI-P5x cells, without rucaparib), 125% (inactive); in assay [10] (at 0.00488 µM, OCI-C5x cells, with rucaparib 10 µM, 100% = cells with rucaparib alone) it was 112% (inactive); in assay [10] (at 0.00488 µM, OCI-C5x cells, without rucaparib), 121% (inactive); in assay [10] (at 0.00488 µM, OCI-P5x cells, with rucaparib 20 µM, 100% = cells with rucaparib alone), 102% (inactive); in assay [10] (at 0.00488 µM, OCI-P5x cells, without rucaparib) it was 118% (inactive). Moreover, the viability in assay [10] (at 0.0195 µM, OCI-C5x cells, with rucaparib 10 µM, 100% = cells with rucaparib alone) is 115% (inactive); in [10] (at 0.0195 µM, OCI-C5x cells, without rucaparib), 125% (inactive); in assay [10] (at 0.0195 µM, OCI-P5x cells, with rucaparib 20 µM, 100% = cells with rucaparib alone), 105% (inactive); in assay [10] (at 0.0195 µM, OCI-P5x cells, without rucaparib), 114% (inactive); in [10] (at 0.0781 µM, OCI-C5x cells, with rucaparib 10 µM, 100% = cells with rucaparib alone), 117% (inactive); in [10] (at 0.0781 µM, OCI-C5x cells, without rucaparib), 112% (inactive). The viability in [10] (at 0.0781 µM, OCI-P5x cells, with rucaparib 20 µM, 100% = cells with rucaparib alone) was 104% (inactive); in [10] (at 0.0781 µM, OCI-P5x cells, without rucaparib) it was 118% (inactive); in assay [10] (at 0.313 µM, OCI-C5x cells, with rucaparib 10 µM, 100% = cells with rucaparib alone) it was 110% (inactive); in [10] (at 0.313 µM, OCI-C5x cells, without rucaparib), 116% (inactive); in assay [10] (at 0.313 µM, OCI-P5x cells, with rucaparib 20 µM, 100% = cells with rucaparib alone), 99.9% (active); in assay [10] (at 0.313 µM, OCI-P5x cells, without rucaparib) it was 107% (inactive). For the same molecule, the viability in assay [10] (at 1.25 µM, OCI-C5x cells, with rucaparib 10 µM, 100% = cells with rucaparib alone) is 118% (inactive); in assay [10] (at 1.25 µM, OCI-C5x cells, without rucaparib), 117% (inactive); in assay [10] (at 1.25 µM, OCI-P5x cells, with rucaparib 20 µM, 100% = cells with rucaparib alone), 88.7% (active); in [10] (at 1.25 µM, OCI-P5x cells, without rucaparib) it was 97.8% (active); in assay [10] (at 5 µM, OCI-C5x cells, with rucaparib 10 µM, 100% = cells with rucaparib alone) it was 105% (inactive); in assay [10] (at 5 µM, OCI-C5x cells, without rucaparib), 110% (inactive). Also, the viability in assay [10] (at 5 µM, OCI-P5x cells, with rucaparib 20 µM, 100% = cells with rucaparib alone) was 84.6% (active); in [10] (at 5 µM, OCI-P5x cells, without rucaparib), 97.3% (active).

For the molecule `CCC(=O)N1CCN(c2ccc(-n3c(=O)ccc4cnc5ccc(-c6cnc7ccccc7c6)cc5c43)cc2C(F)(F)F)CC1`, the AC50 in assay [1] was 45.6 nM (active); in [2] it was 1320 nM (active); in [3] it was 66.2 nM (active); in assay [11], 162 nM (active); in assay [7], 81.1 nM (active). In assay [12], this molecule showed an SSMD of 1.96. In assay [12], this molecule returned a cell count of 7220. Further, the plate-normalised HSF1 focus index in [12] was 1.1 (inactive).

With `Cn1c(Nc2ccc(C(F)(F)F)cc2)nc2cc(Oc3ccnc(-c4ncc(C(F)(F)F)[nH]4)c3)ccc21`, the AC50 was 5250 nM (active) in assay [1]; 16600 nM (active) in assay [2]; 132 nM (active) in [3]; 372 nM (active) in [7]; 3320 nM (active) in [4]; 2630 nM (active) in [5]. Further, the fold change is 0.96 (inactive) in [8] (setting [13]) and 0.95 in [8] (setting [14]). In addition, the results for the cell count in assay [8] (setting [15]) and in [8] (setting [16]) were 2230 and 2330, respectively. In addition, the z-score was 0.723 (inactive) in [9] (setting [17]) and 0.357 in assay [9] (setting [18]).

Take `Cc1cc(C(=O)N2CCN(c3cccc(Cl)c3)CC2)n(-c2ccccc2)n1`: the values for the AC50 in assay [1] and in [7] were 7420 nM (active) and 9340 nM (active), respectively. The outcome in assay [2] and in assay [4] was inactive.
